Results from PubChem BioAssay (EPA / NIEHS).
Results filed as inconclusive are left out. Calls of active or inactive are those of the source. How the source made its calls: active means hit-call score of the fitted dose curve at least 0.9, where 1 is the maximum; inconclusive means response in the unintended direction; inactive means score below 0.9.

Key:
[1] = TOX21_p53_BLA_p2_viability: Viability Assessment in the Tox21 HCT-116 p53 Agonism Beta-lactamase Assay, Phase 2 (AID 2283591);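 further: compound exposure lasted 16 h at 37 °C; actives lower the ATP signal meaning cytotoxicity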
Method in brief: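 HCT-116 p53-bla cells (4000/well) rested 5 h at 37C, then received compounds in DMSO (217-fold dilution) for 16 h at 37C, 5% CO2. After the CCF4 read, CellTiter-Glo was added; ATP luminescence was read after 30 min at room temperature.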

[2] = target: Cellular tumor antigen p53 (Homo sapiens) (UniProt P04637); test: TOX21_p53_BLA_p2_ratio: Tox21 HCT-116 p53 Agonism Beta-lactamase Assay, Ratio, Phase 2 (AID 2283592)
Cellular tumor antigen p53 (Homo sapiens), sequence (P04637 whole entry, looked up): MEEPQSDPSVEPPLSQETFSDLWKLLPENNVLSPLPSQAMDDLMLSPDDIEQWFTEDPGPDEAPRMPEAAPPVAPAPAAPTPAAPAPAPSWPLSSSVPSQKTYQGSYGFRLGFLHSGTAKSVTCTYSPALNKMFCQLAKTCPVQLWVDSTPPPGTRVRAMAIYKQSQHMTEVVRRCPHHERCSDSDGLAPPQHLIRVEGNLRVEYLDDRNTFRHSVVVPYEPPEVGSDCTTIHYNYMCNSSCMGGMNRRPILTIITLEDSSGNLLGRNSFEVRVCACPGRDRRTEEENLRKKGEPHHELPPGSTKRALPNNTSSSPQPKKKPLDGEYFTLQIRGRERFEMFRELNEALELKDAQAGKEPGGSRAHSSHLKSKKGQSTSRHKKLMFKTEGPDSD
Method in brief: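 HCT-116 cells with p53-responsive beta-lactamase reporter, 4000 cells/well, preincubated 5 h, then compound in DMSO (217-fold dilution) for 16 h at 37C. CCF4-AM substrate 2 h at room temperature; 460/530 nm emission ratio fitted upward versus DMSO.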

[3] = target: Cellular tumor antigen p53 (Homo sapiens) (UniProt P04637); test: TOX21_p53_BLA_p3_ratio: Tox21 HCT-116 p53 Agonism Beta-lactamase Assay, Ratio, Phase 3 (AID 2283596)
Method in brief: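 HCT116 p53-bla cells (4000/well) given compound in DMSO (217-fold dilution) after 5 h, incubated 16 h at 37C. CCF4-AM substrate 2 h at room temperature; 460/530 nm emission ratio, gain fitted against DMSO.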

[4] = TOX21_p53_BLA_p4_viability: Viability Assessment in the Tox21 HCT-116 p53 Agonism Beta-lactamase Assay, Phase 4 (AID 2283597);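 further: hits lower the luminescence signal meaning cytotoxicity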
Method in brief: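 HCT-116 p53-bla cells, 4000/well, dosed after 5 h attachment and incubated 16 h at 37 °C, 5% CO2. Viability from CellTiter-Glo ATP luminescence after 30 min at room temperature, taken after the beta-lactamase read; loss of signal indicates cytotoxicity.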

[5] = TOX21_p53_BLA_p5_viability: Viability Assessment in the Tox21 HCT-116 p53 Agonism Beta-lactamase Assay, Phase 5 (AID 2283600)
Method in brief: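 HCT-116 p53 beta-lactamase reporter cells, 4000/well, were exposed to compound (pin transfer, 217-fold dilution) for 16 hours at 37C. Cellular ATP was read by CellTiter-Glo luminescence after 30 min at room temperature.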

[6] = target: Cellular tumor antigen p53 (Homo sapiens) (UniProt P04637); test: TOX21_p53_BLA_p4_ratio: Tox21 HCT-116 p53 Agonism Beta-lactamase Assay, Ratio, Phase 4 (AID 2283601)
Method in brief: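 HCT116 cells carrying an inducible beta-lactamase reporter were plated at 4000 cells/well, rested 5 h, then exposed to compounds in DMSO (217-fold dilution) for 16 h at 37C. CCF4-AM substrate was loaded 2 h at room temperature; 460/530 nm emission ratio scored gain-of-signal versus DMSO.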

[7] = target: Cellular tumor antigen p53 (Homo sapiens) (UniProt P04637); test: TOX21_p53_BLA_p5_ratio: Tox21 HCT-116 p53 Agonism Beta-lactamase Assay, Ratio, Phase 5 (AID 2283599)
Method in brief: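 HCT-116 cells carrying a p53-inducible beta-lactamase reporter were seeded at 4000 cells/well and dosed after 5 h with compound in DMSO (217-fold dilution). After 16 h at 37C, CCF4-AM substrate was added for 2 h, and the 460/530 nm emission ratio was scored as gain-of-signal versus DMSO.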

Measured: outcome

C=C1C[C@@]23CC[C@H]4[C@@](C)(CCC[C@@]4(C)C(=O)O[C@@H]4O[C@H](CO)[C@@H](O)[C@H](O)[C@H]4O)[C@@H]2CC[C@]1(O[C@@H]1O[C@H](CO)[C@@H](O)[C@H](O[C@@H]2O[C@H](CO)[C@@H](O)[C@H](O)[C@H]2O)[C@H]1O[C@@H]1O[C@H](CO)[C@@H](O)[C@H](O)[C@H]1O)C3
not listed: [7]
inactive: all other assays above

CC(C)(C)NCCNC(C)(C)C
not listed: [7]
inactive: all other assays above

CCCNC(C)C(=O)Nc1c(C)csc1C(=O)OC (stereo not drawn)
not listed: [4] | [6]
inactive: all other assays above

NS(=O)(=O)c1cc2c(cc1C(F)(F)F)NCNS2(=O)=O
not listed: [4] | [6]
inactive: all other assays above

O=C(O)c1cccc(Cl)c1Cl
not listed: [4]
inactive: all other assays above

CC1=C(C(=O)O)N2C(=O)[C@@H](NC(=O)[C@H](N)c3ccc(O)cc3)[C@H]2SC1
not listed: [4]
inactive: all other assays above

CC(C)(C)OCC1CO1 (stereo not drawn)
not listed: [4]
inactive: all other assays above

CC[N+](C)(C)Cc1ccccc1Br
not listed: [4]
inactive: all other assays above

C=CCn1cc[n+](C)c1
not listed: [4]
inactive: all other assays above

CN1C(=O)CC(c2ccccc2)C1=O (stereo not drawn)
not listed: [4]
inactive: all other assays above

C=C(C)C1CC=C(C)C(O)C1 (stereo not drawn)
not listed: [4]
inactive: all other assays above

CCCCCCCCCCCCCCCCCCOCC(O)CO (stereo not drawn)
not listed: [4]
inactive: all other assays above

CC(=O)Oc1cccc(C)c1
not listed: [4]
inactive: all other assays above

C[S+](CC[C@H](N)C(=O)O)C[C@H]1O[C@@H](n2cnc3c(N)ncnc32)[C@H](O)[C@@H]1O (stereo partly drawn)
not listed: [4]
inactive: all other assays above

C=C(C)c1ccccc1
not listed: [4]
inactive: all other assays above
